Measurements taken from PubChem BioAssay.
Calls of active or inactive are those of the source.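 How the source made its calls: active means inhibition over a set limit, the all-compound mean plus 3 SD, in both replicate runs; inconclusive means over that limit in just one replicate run; inactive means at or under that limit in both runs.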

Assay: RAM pathway blockade in budding yeast – dse1pr::URA3 reporter, 5-FOA selection, pilot screen (AID 869);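 further: 0% = DMSO wells with no growth and 100% = 10 µM 1-NA-PP1 with full growth; RAM network block rescues cells from 5-FOA so hits raise OD615 growth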
Settings: S. cerevisiae dse1pr::URA3 5-FOA growth, OD615, 2 d; at 10 µM; active compounds read high; strain carries analog-sensitive mutant Cbk1 kinase

Structure (SMILES)	inhibition
CCOC(=O)c1cc(-c2ccc(C)o2)nn1CCC#N	0.86% (inactive)
Cc1cc(C)cc(N(CC(=O)NCc2ccco2)S(=O)(=O)c2c(C)noc2C)c1	2.42% (inactive)
COc1ccc(OCCSc2ncnc3nc[nH]c23)cc1	3.27% (inactive)
Cc1sc2ncnc(Sc3nnc4sc5ccccc5n34)c2c1C	2.33% (inactive)
CC(=O)Nc1nc2n(n1)C(c1ccccc1)C=C(c1ccccc1)N2 (stereo not given)	1.06% (inactive)
O=C(c1ccc(CS(=O)(=O)c2ccc(Br)cc2)o1)N1CCN(c2ncccn2)CC1	1.94% (inactive)
CC(=O)c1cccc(NC(=O)c2cc(C(C)C)on2)c1	0.785% (inactive)
Cc1ccccc1-c1noc(-c2cccs2)n1	2.11% (inactive)
COc1ccc(OC)c(S(=O)(=O)Nc2ccc(OCC(=O)O)cc2)c1	0.98% (inactive)
CC(=O)Nc1ccc(S(=O)(=O)Nc2cccc(C(=O)NC(C)(C)C)c2)cc1	1.53% (inactive)
CCOC(=O)N1CCN(CC(=O)Nc2cc(OCC)ccc2OCC)CC1	2.08% (inactive)
Cc1cc(C)cc(OCC(=O)Nc2cccc(-c3nc4ncccc4o3)c2)c1	3.17% (inactive)
Oc1ccc(-c2nc3cnccn3c2Nc2ccc3c(c2)OCCO3)cc1	1.58% (inactive)
CCOC(=O)c1ccc(N2C(=O)CC(C3CCCO3)C2=O)cc1 (stereo not given)	0.84% (inactive)
CC(=O)N1CCc2cc(S(=O)(=O)Nc3ccccc3N3CCN(C)CC3)ccc21	1.71% (inactive)
CC(=O)c1cccc(NC(=O)C2CCN(S(=O)(=O)c3ccc(F)cc3)CC2)c1	3.66% (inactive)
CCc1nnc(NC(=O)CSc2nnc(Cc3cccn3C)n2C)s1	0.7% (inactive)
CCNc1cc2oc(=O)c(CN3CCOCC3)c(C)c2cc1C	2.04% (inactive)
COc1ccc(N=C(N(C)C)P(=O)(N(C)C)N(C)C)cc1	0.22% (inactive)
COC(=O)c1ccc2c(c1)N(C)CCS2	0.22% (inactive)

Structure (SMILES)	inhibition
O=C(CSc1nnc(COc2ccccc2)o1)Nc1nccs1	1.78% (inactive)
COC(=O)c1ccccc1NC(=O)Nc1nnc(N2CCCCC2C)s1 (stereo not given)	0.815% (inactive)
Cc1csc(NC(=O)CSc2nnc(Cn3c(=O)sc4ccccc43)n2-c2ccccc2)n1	2.42% (inactive)
CC(C)(C)OC(=O)N1CCC(C(N)=O)CC1	0.535% (inactive)
C=CCSc1nnc2c(n1)OC(c1cccnc1)Nc1ccccc1-2 (stereo not given)	1.75% (inactive)
CN(C)/C=N/c1c(C#N)cnn1-c1ccccc1	1.95% (inactive)
COc1ccccc1CCNC(=O)c1cnn2c(C(F)F)cc(C)nc12	-0.1% (inactive)
COc1ccc(N2C(=O)CCC(C(=O)N3CCC(C(N)=O)CC3)C2c2ccc(F)cc2)cc1 (stereo not given)	1.6% (inactive)
O=C(c1cc(C2CC2)on1)N1CCOCC1	1.57% (inactive)
Clc1ccc(-c2nnn(Cc3nc4ccccc4s3)n2)cc1	0.615% (inactive)
CC(C)C(=O)Nc1ccc2c(c1)C(=O)N(CCC(=O)O)C2=O	2.14% (inactive)
COc1ccc(N(CC(=O)NCc2ccccc2OC)S(=O)(=O)c2c(C)nn(C)c2C)cc1	0.135% (inactive)
O=C(c1cncc(Br)c1)N1CCN(c2ccc(N3CCOCC3)nn2)CC1	0.48% (inactive)
CC1(C)CC(=O)C(C=NCCN2CCN(C(=O)CC3CCCC3)CC2)=C(O)C1	1.25% (inactive)
COC(=O)c1c(N2C(=O)CCC2=O)sc2c1CCCC2	1.26% (inactive)
CC1(C)Cc2ccccc2-c2nc(NCCCO)n(-c3ccccc3)c(=O)c21	1.07% (inactive)
CN(Cc1ccccc1)c1nnc(N)s1	0.935% (inactive)
CC(=O)Nc1ccc(-c2cc(NC(C)=O)n(-c3ccccc3)n2)cc1	0.97% (inactive)
COc1ccc(C2C(C(=O)Nc3cc(C)on3)c3ccccc3C(=O)N2C)cc1OC (stereo not given)	1.24% (inactive)
CC(=O)Nc1ccc(S(=O)(=O)NCCc2cc3c(C)ccc(C)c3[nH]c2=O)cc1	1.82% (inactive)
